Reference: PubChem BioAssay (NCI)
This is part of a sample that, as a whole, favours compounds with a hit. Of some 83,000 tested, about 20% had one in any assay.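 96-well plates, one dose, 48 hours. Percent growth reported; active if below 10.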 Values without a mark were called inactive. Active and inactive are the calls of the source.

Assays:
Assay in all cases: NCI-60 one-dose screen, 48 h (100 = growth as untreated, 0 = no growth, -100 = all killed)
Conditions in all cases: 10 µM unless noted
DU-145 prostate = tested on: DU-145 prostate
K-562 leukemia = tested on: K-562 leukemia
MALME-3M melanoma = tested on: MALME-3M melanoma
MDA-MB-231 breast = tested on: MDA-MB-231 breast
RXF 393 renal = tested on: RXF 393 renal
SF-268 CNS = tested on: SF-268 CNS
SF-295 CNS = tested on: SF-295 CNS
SF-539 CNS = tested on: SF-539 CNS
UACC-257 melanoma = tested on: UACC-257 melanoma
M14 melanoma = tested on: M14 melanoma

Compound	growth (DU-145 prostate)	growth (K-562 leukemia)	growth (MALME-3M melanoma)	growth (MDA-MB-231 breast)	growth (RXF 393 renal)	growth (SF-268 CNS)	growth (SF-295 CNS)	growth (SF-539 CNS)	growth (UACC-257 melanoma)	growth (M14 melanoma)
CCOc1ccc(-c2cc(C3(S(=O)(=O)c4ccc(C)cc4)CC=CC3)on2)cc1	101%	70.9%	83.6%	91.8%	93.6%	98.6%	90%	98.6%	74.9%	107%
COC(=O)[C@@H](Cc1c[nH]c2ccccc12)NC(=O)[C@H](Cc1ccccc1)NCc1ccncc1	108%	102%	86.5%	93.2%	103%	96.9%	106%	103%	79.4%	103%
O=C(Nc1ncc(Cc2ccccc2)s1)c1cc(-c2ccccc2)nc2ccccc12	110%	103%	98%	104%	90.5%	103%	107%	101%	92.9%	93.3%
O=c1c(/C=C/c2c(O)ccc3ccccc23)nnc2sc(-c3cccc([N+](=O)[O-])c3)nn12	44.1%	50.9%	72.9%	30.8%	74.5%	40.4%	43.8%	53.2%	54.6%	52.3%
COc1cc(OC)cc(C(=O)Nc2cnc(Nc3ccc(N4CCOCC4)nc3)nc2Oc2ccc(C(F)(F)F)cc2)c1	78.8%	97%	57.2%	44%	76.5%	78.7%	77%	34%	16.7%	93.1%
CC1=NC(=S)NC(c2ccccc2)/C1=C1/CC(c2ccccc2O)NN1 (stereo not given)	101%	99.4%	97.9%	94.8%	103%	93.3%	100%	93.4%	107%	97.3%
N=C(N)c1ccc(-c2ccc(-c3ccc(Cl)cc3Cl)s2)nc1	28.7%	-1.71% (active)	100%	74.3%	79.8%	89.8%	58.4%	83.5%	101%	74.7%
CCC(=C(c1ccc(OCCN(CC)CC)cc1)c1ccc(OCCN(CC)CC)cc1)c1ccc(Cl)cc1	-19.7% (active)	0.499% (active)	-81.4% (active)	-81.7% (active)	-54.3% (active)	-4.01% (active)	-68.5% (active)	-90.3% (active)	-65% (active)	-79% (active)
O=C(Nc1ccc(Oc2cccc(F)c2)c(Cl)c1)c1cnccn1	19.1%	13.4%	51.4%	53.5%	7.37% (active)	55.5%	36%	-3.46% (active)	64.9%	25.6%
COc1ccc(-c2ccc(-c3ccc(C(=N)N)nc3)s2)cc1	-91.5% (active)	-27% (active)	87.7%	-79.8% (active)	66.4%	-65.4% (active)	-81.2% (active)	-98.4% (active)	84.6%	-56.6% (active)
CCN(CC)c1ccc(/C=N/NC(=O)c2ccccc2Nc2ccnc(C(F)(F)F)c2)c(O)c1	20.7%	62.9%	45.3%	56.8%	51.4%	14.5%	24.1%	-11.1% (active)	19.2%	-17.4% (active)
C=CCNc1nc(O)c(/C=C2\C=Nc3ncccc32)s1	12.7%	42.1%	40.2%	19.8%	-41.3% (active)	-3.26% (active)	13%	-66.2% (active)	9.55% (active)	24.5%
COC1CC(O)C2=C(CC3C(/C(C)=C\CC=C(C)C)CCC3(C)O2)C1=O (stereo not given)	101%	96.7%	102%	115%	110%	91.1%	107%	109%	95.2%	106%
O=C(/C=C/c1ccco1)Nc1ncc(Cc2ccc(F)cc2)s1	19%	10.8%	59%	45.5%	12.7%	54.9%	11.7%	-21.3% (active)	45.2%	16.7%
COc1ccc(C2CC(=O)Oc3c(OC)c4c(c(OC)c32)OCO4)cc1 (stereo not given)	112%	61.1%	94.5%	100%	99.6%	99.3%	102%	98.6%	101%	98.8%
COC(=O)c1cc(-c2ccc(OC)c(OC)c2)[nH]c1N/N=C/c1c(Cl)cccc1Cl	21.2%	19.9%	46.8%	41.1%	-10.4% (active)	43.6%	-0.264% (active)	-15.2% (active)	49.3%	0.331% (active)
Cc1nn(C)c2ncnc(Nc3ccccc3Br)c12	103%	97.1%	111%	85.2%	104%	99.2%	95.8%	99.9%	105%	101%
CCCCN(CCC#N)C(N)=O	97.2%	115%	98.4%	104%	109%	99.7%	111%	100%	101%	112%
O=C(NS(=O)(=O)c1ccccc1)n1cc(-c2ccncc2)c(-c2cc(O)cc(Cl)c2)n1	112%	78%	15.3%	90.4%	112%	108%	110%	86.5%	70.8%	32.1%
CS(=O)(=O)c1cccc(Nc2ncc3cc(-c4ccccc4Cl)ccc3n2)c1	18.6%	1.05% (active)	11.8%	3.46% (active)	-14.3% (active)	19.9%	20.9%	-10.5% (active)	24.8%	5.89% (active)
Cc1c(CC(=O)Nc2ccccc2)nnn1-c1ccccc1	115%	101%	106%	118%	120%	104%	109%	100%	104%	108%
COC(=O)[C@H](C)NC(=O)[C@@H]1CCCN1C(=O)CNC(=O)[C@H](C)N	105%	101%	86.7%	106%	108%	97%	100%	106%	103%	103%
CN1CCN(CC(=O)N(C)c2ccc(N=C(c3ccccc3)c3c(O)[nH]c4ccc([N+](=O)[O-])cc34)cc2)CC1	51.3%	5.2% (active)	84%	63.5%	28.2%	74.3%	53.9%	36.1%	103%	36.3%
CCOC(=O)c1c(Nc2nc3ccccc3s2)sc2c1CCC(=O)C2	84.8%	10.2%	93.9%	79.4%	83.6%	71%	86.3%	46.8%	92.7%	58.6%
NS(=O)(=O)Oc1cccc(-c2nc3sccn3c2-c2ccccc2)c1	89.9%	16.7%	41.3%	60.3%	50%	70.1%	28.8%	31.9%	74.4%	20.4%
O=C(Nc1ccc(Cl)cc1)C1=NCCCCN1	84.1%	42.3%	96.7%	97.9%	106%	77.7%	93.4%	95.8%	99.7%	75.7%
C=C(C)[C@@H]1CCC[C@]2(C(=O)OC)CC[C@]3(C)[C@@H](CC[C@@H]4[C@@]5(C)CCCNC(C)(C)[C@@H]5CC[C@]43C)[C@@H]12	105%	55.4%	79.6%	85.5%	90.9%	93.4%	104%	98.7%	98.9%	97%
